Laboratory results published in PubChem BioAssay (NCATS).
Unmarked numbers belong to inactive results. For part of these data: Entries with a potency or affinity are not part of this list. Activity calls are given as the source filed them. How the calls were made is not given here.

Experiments:
[1] = Ebola virus entry assay, green fluorescence channel
[2] = Ebola virus entry assay, blue channel fluorescence
Wherever efficacy is given: 0% is about no effect.

Compound | efficacy [1] [%] | outcome [2]
O=C1CC2(CCCC2)CC(=O)N1 | -26.6 | inactive
CCOc1ccccc1OCC1CNCCO1 (stereo not drawn) | 47.7 | inactive
N#CC1(c2ccc(F)cc2)CCC(=O)CC1 | 28.6 | inactive
Cc1ccccc1C(=O)N1CC/C(=N\OS(=O)(=O)O)c2ccc(Cl)cc21 | -25 | inactive
O=S(=O)(O)c1ccc(O)cc1 | 20.2 | inactive
CCCCCCCCCCCCOCCO | -11.3 | inactive
Nc1nc(N)c(-c2ccccc2)s1 | 13 | inactive
C[C@]12C=CC(=O)C=C1[C@@H](F)C[C@@H]1[C@@H]2[C@@H](O)C[C@@]2(C)[C@H]1CC[C@]2(O)C(=O)CO | 13.6 | inactive
COC(=O)C1=C(C)NC(C)=C(C(=O)OCCc2ccc(N3CCN(C(c4ccccc4)c4ccccc4)CC3)cc2)C1c1cccc([N+](=O)[O-])c1 (stereo not drawn) | -12.1 | inactive
CCCCCC[C@@H](CCC)C(=O)O | 13.6 | inactive
CCC(Cc1c(I)cc(I)c(N)c1I)C(=O)O (stereo not drawn) | -15.6 | inactive
CC(C(=O)O)c1ccc2c(c1)[nH]c1ccc(Cl)cc12 (stereo not drawn) | -20.7 | inactive
CCOC(=O)c1ccc(O)c(O)c1 | -26.2 | inactive
Cc1cc(CCCOc2c(C)cc(-c3noc(C(F)(F)F)n3)cc2C)on1 | 12.1 | inactive
Nc1ncnc(Nc2ccccc2)n1 | -14.2 | inactive
CC(N=C(NC#N)Nc1ccncc1)C(C)(C)C (stereo not drawn) | -23.2 | inactive
CCOC(N)=O | -34.6 | inactive
CS(=O)(=O)c1ccc([C@@H](O)[C@@H](CO)NC(=O)C(Cl)Cl)cc1 | -14.2 | inactive
C[N+]1(CCF)[C@@H]2CC[C@H]1CC(OC(=O)C(O)(c1ccccc1)c1ccccc1)C2 (stereo partly drawn) | -17.5 | inactive
CCN1CCC[C@H]1CNC(=O)c1c(O)c(Cl)cc(Cl)c1OC | -17.7 | inactive

Compound | efficacy [1] [%] | outcome [2]
CC[N+](CC)(CCNC(=O)C(=O)NCC[N+](CC)(CC)Cc1ccccc1Cl)Cc1ccccc1Cl | -9.71 | inactive
O=C(O)Cc1cccc(-c2cc(CCCCCCc3ccc(O[C@H]4O[C@H](CO)[C@@H](O)[C@H](O)[C@@H]4O)c(-c4cccc(CC(=O)O)c4)c3)ccc2O[C@H]2O[C@H](CO)[C@@H](O)[C@H](O)[C@@H]2O)c1 | -7.69 | inactive
CN(C)C(=O)COC(=O)Cc1ccc(OC(=O)c2ccc(N=C(N)N)cc2)cc1 | -14.4 | inactive
CCCCCCOc1ccccc1C(N)=O | -13.5 | inactive
COC(=O)/C=C\C(=O)OC | 24.5 | inactive
Cc1cccc(C)c1NC(=O)CN(CC(=O)O)CC(=O)O | -22.8 | inactive
COC(=O)C1=C(C)NC(C)=C(C(=O)OCC(C)=O)C1c1ccccc1[N+](=O)[O-] (stereo not drawn) | -11.1 | inactive
COc1ccc(S(=O)(=O)Nc2nnc(CC(C)C)s2)cc1 | -19 | inactive
CC(=O)Nc1c(I)cc(I)c(C(=O)O)c1I | -9.82 | inactive
CCCCCCNC(=O)n1cc(F)c(=O)[nH]c1=O | -33.6 | inactive
N[C@@H](COP(=O)(O)O)C(=O)O | -11.1 | inactive
CCc1cccc(CC)c1NC(=O)CN(CC(=O)O)CC(=O)O | 15.2 | inactive
CC(=O)c1ccc(OCC(=O)N2CCCCC2)cc1 | -14.3 | inactive
Cc1ccc(O)c2ncccc12 | 17.9 | inactive
COc1ccc2c3c1O[C@H]1[C@H](O)CC[C@H]4[C@@H](C2)N(C)CC[C@@]341 | -11.3 | inactive
O=C(C1CCCCC1)N1CC(=O)N2CCCc3ccccc3C2C1 (stereo not drawn) | 76.1 | inactive
Cc1ccc2ccc(Cl)cc2n1 | 18.4 | inactive
Cc1cc2nc3c(=O)[nH]c(=O)nc-3n(C[C@H](O)[C@H](O)[C@H](O)CO)c2cc1C | 67.6 | inactive
Cc1nc2c([nH]1)c(=O)n(C)c(=O)n2Cc1ccco1 | 40.2 | inactive
